In PubChem BioAssay (NCATS) one finds Potency data, which are given here for 15 molecules.

Inconclusive results are not listed. Calls of active or inactive are those of the source. Calls come from the whole dose curve; as a rule, active = well fitted curve in the direction sought with a large enough effect; inconclusive = small, poorly fitted or top-dose-only effect, or another doubt; inactive = no such curve, though single readings can be large; an effect the other way counts as inactive or inconclusive.

A short description of assay [1]: qHTS of pediatric cancer cell lines to identify multiple opportunities for drug repurposing: Primary screen for control Hh wild type fibroblast cells (AID 1347106). Note: nearly all actives have a fitted effect of over 55% in size. An outline of the steps: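 Cells (500-1,000/well) in growth media were settled 5 h at 37 degrees C, then given compounds for 48 h. Viability was read as CellTiter-Glo luminescence. Primary runs used MIPE at 11 points (0.78 nM-46 µM) and NPC at 8 points (0.59 nM-46 µM); follow-ups used 11 points.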
(qHTS replaces the single test concentration by a dilution series.)

Assay [2] is described as follows: qHTS of pediatric cancer cell lines to identify multiple opportunities for drug repurposing: Primary screen for Rh30 cells (AID 1347107). Note: nearly all actives have a fitted effect of over 75% in size. In a few lines:
(§1)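 Viability after 48 h compound treatment at 37C, 500-1,000 cells/well, read as ATP luminescence with CellTiter-Glo. Primary screens used 11-point (MIPE, 0.78 nM-46 µM) or 8-point (NPC, 0.59 nM-46 µM) final concentrations; follow-up screens used 11-point dilutions.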

Assay [3] is described as follows: qHTS of pediatric cancer cell lines to identify multiple opportunities for drug repurposing: Primary screen for Rh41 cells (AID 1347108). Note: nearly all actives have a fitted effect of over 70% in size. In a few lines:
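Readout: CellTiter-Glo luminescence, 48 h treatment. Controls DMSO (neutral) and bortezomib 2.3 µM final (positive). Potency and efficacy taken from primary-screen concentration-response curves.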

A short description of assay [4]: qHTS of pediatric cancer cell lines to identify multiple opportunities for drug repurposing: Confirmatory screen for NB1643 cells (AID 1347109). Note: nearly all actives have a fitted effect of over 45% in size. An outline of the steps:
as §1

Assay [5] in a line: qHTS of pediatric cancer cell lines to identify multiple opportunities for drug repurposing: Confirmatory screen for A673 cells (AID 1347110). Note: nearly all actives have a fitted effect of over 65% in size. An outline of the steps:
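Forty-eight-hour viability assay. Follow-up compounds ran at 11-point dilutions; positive control bortezomib at 2.3 uM final, neutral control DMSO.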

A short description of assay [6]: qHTS of pediatric cancer cell lines to identify multiple opportunities for drug repurposing: Confirmatory screen for SK-N-MC cells (AID 1347111).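 Note: cells exposed to compound for 48 h before the readout; nearly all actives have a fitted effect of over 70% in size.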 An outline of the steps:
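SK-N-MC cells at 500-1,000 cells/well in growth media were pre-incubated 5 h, then exposed to compounds at 11-point dilutions for 48 h at 37 degrees C, 5% CO2. Viability was read as CellTiter-Glo luminescence.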

A short description of assay [7]: qHTS of pediatric cancer cell lines to identify multiple opportunities for drug repurposing: Confirmatory screen for BT-12 cells (AID 1347112). Note: nearly all actives have a fitted effect of over 55% in size. In a few lines:
as §1

Assay [8] in a line: qHTS of pediatric cancer cell lines to identify multiple opportunities for drug repurposing: Confirmatory screen for LAN-5 cells (AID 1347113). Note: nearly all actives have a fitted effect of over 65% in size. An outline of the steps: as §1
Assay [9] can be described thus: qHTS of pediatric cancer cell lines to identify multiple opportunities for drug repurposing: Confirmatory screen for DAOY cells (AID 1347114). Note: nearly all actives have a fitted effect of over 65% in size. In a few lines: (§2)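 Viability measured as metabolically active cells via CellTiter-Glo luminescence following 48 hours of compound exposure, 11-point dilutions in confirmatory testing. 500-1,000 cells/well plated 5 hours before dosing; controls were DMSO and 2.3 µM bortezomib.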

The nature of assay [10]: qHTS of pediatric cancer cell lines to identify multiple opportunities for drug repurposing: Confirmatory screen for SJ-GBM2 cells (AID 1347116). Note: nearly all actives have a fitted effect of over 60% in size. In a few lines: as §2
The nature of assay [11]: qHTS of pediatric cancer cell lines to identify multiple opportunities for drug repurposing: Confirmatory screen for BT-37 cells (AID 1347117). Note: nearly all actives have a fitted effect of over 55% in size. An outline of the steps:
as §1

Assay [12] can be described thus: qHTS of pediatric cancer cell lines to identify multiple opportunities for drug repurposing: Confirmatory screen for TC32 cells (AID 1347118). Note: nearly all actives have a fitted effect of over 65% in size. An outline of the steps:
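TC32 cells, 500-1,000/well in growth medium, compound-treated 48 h at 37 °C; viability from CellTiter-Glo luminescence. Primary screen: MIPE 11-point (0.78 nM–46 µM final), NPC 8-point (0.59 nM–46 µM final); confirmatory at 11-point dilutions.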

The nature of assay [13]: qHTS of pediatric cancer cell lines to identify multiple opportunities for drug repurposing: Confirmatory screen for MG 63 (6-TG R) cells (AID 1347119). Note: nearly all actives have a fitted effect of over 55% in size. An outline of the steps: as §1
Assay [14] in a line: qHTS of pediatric cancer cell lines to identify multiple opportunities for drug repurposing: Confirmatory screen for U-2 OS cells (AID 1347122). Note: nearly all actives have a fitted effect of over 65% in size. An outline of the steps:
as §1

A short description of assay [15]: qHTS of pediatric cancer cell lines to identify multiple opportunities for drug repurposing: Confirmatory screen for Rh41 cells (AID 1347123).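 Note: 48 h compound exposure; nearly all actives have a fitted effect of over 60% in size.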 In a few lines: as §1
The nature of assay [16]: qHTS of pediatric cancer cell lines to identify multiple opportunities for drug repurposing: Confirmatory screen for RD cells (AID 1347124). In a few lines:
as §1

Assay [17] is described as follows: qHTS of pediatric cancer cell lines to identify multiple opportunities for drug repurposing: Confirmatory screen for Rh18 cells (AID 1347125). Note: nearly all actives have a fitted effect of over 55% in size. In a few lines:
as §1

Assay [18] in a line: qHTS of pediatric cancer cell lines to identify multiple opportunities for drug repurposing: Confirmatory screen for Rh30 cells (AID 1347126). Note: nearly all actives have a fitted effect of over 55% in size. In a few lines:
as §1

Assay [19] in a line: qHTS of pediatric cancer cell lines to identify multiple opportunities for drug repurposing: Confirmatory screen for control Hh wild type fibroblast cells (AID 1347121). Note: nearly all actives have a fitted effect of over 70% in size. An outline of the steps:
as §1
Potency is the fitted concentration of half-maximal effect.

As to `CN1CCN(Cc2ccc(NC(=O)Nc3ccc(Oc4cc(NC(=O)C5CC5)ncn4)cc3)cc2C(F)(F)F)CC1`, the Potency in [1] was 8.33 µM (active); in [2], 20.9 µM (active); in [3], 0.469 µM (active); in assay [4], 1.85 µM (active); in assay [5] it was 0.131 µM (active); in assay [6], 0.131 µM (active). Besides, the Potency in assay [7] is 0.465 µM (active); in assay [8] it was 1.04 µM (active); in assay [9], 0.522 µM (active); in assay [10] it was 1.65 µM (active); in assay [11], 0.369 µM (active); in [12], 0.165 µM (active). Also, the Potency was 2.61 µM (active) in assay [13]; 0.737 µM (active) in assay [14]; 0.233 µM (active) in assay [15]; 0.414 µM (active) in assay [16]; 0.369 µM (active) in [17]; 2.33 µM (active) in assay [18].

Regarding `Nc1nccc(Oc2ccc(NC(=O)c3c[nH]cc(-c4ccc(F)cc4)c3=O)cc2F)c1Cl`, the Potency result in [1] and in assay [2] was “inactive” throughout. The Potency in [3] is 18.7 µM (active).

As for `CCN(CC)CCNC(=O)c1ccc2nc(-c3ccccc3)c(-c3ccc(CN4CCC(n5c(=O)[nH]c6ccccc65)CC4)cc3)nc2c1`, the Potency was 9.35 µM (active) in assay [1], 18.7 µM (active) in assay [2] and 10.5 µM (active) in assay [3].

In the case of `CNC(=O)c1ccc(-c2cnc3ncc(Cc4ccc5ncccc5c4)n3n2)cc1F`, the Potency entry in [1], in [2] and in [3] was “inactive” throughout.

Turning to `CC(=O)OCCN1C(=O)c2c(C)nc3ccc(S(=O)(=O)N4CCOCC4)cc3c2C1=O`, the Potency result in [1], in [2] and in [3] was “inactive” each time.

In the case of `Cc1nc2ccc(CN(C)c3ccc(C(=O)N[C@@H](CCC(=O)O)C(=O)O)s3)cc2c(=O)[nH]1`, the Potency entry in assay [1], in [2], in assay [3], in assay [4], in assay [7] and in assay [8] was “inactive” each time. Further, the Potency entry in assay [9], in assay [14], in assay [15] and in assay [17] was “inactive” each time. Also, the results for the Potency in [5], in [6] and in [12] were 0.0827 µM (active), 0.0185 µM (active) and 0.0522 µM (active), respectively.

As to `O=C(O)Cn1nnc(-c2cc(N3CCC(Oc4cc(F)ccc4Br)CC3)no2)n1`, the Potency entry in assay [1], in assay [2] and in assay [3] was “inactive” throughout.

`COCCn1c2c([n+](Cc3cnccn3)c1C)C(=O)c1ccccc1C2=O`: the Potency in assay [1] is 0.264 µM (active); in assay [2] it was 0.0148 µM (active); in assay [3], 0.0469 µM (active); in assay [4], 0.208 µM (active); in assay [5], 0.0165 µM (active); in [6], 0.0093 µM (active). The Potency in assay [7] was 0.0093 µM (active); in assay [8], 0.0059 µM (active); in assay [9], 0.0414 µM (active); in [10], 0.0657 µM (active); in assay [11], 0.0827 µM (active); in [12] it was 0.0185 µM (active). Moreover, the Potency is 0.0737 µM (active) in assay [13]; 0.261 µM (active) in assay [19]; 0.0147 µM (active) in [14]; 0.0185 µM (active) in assay [15]; 0.0261 µM (active) in assay [16]; 0.0147 µM (active) in assay [17]. Besides, in [18], the Potency entry was “inactive”.

Take `Cc1cn2cc(C(=O)N(C)CCO)cc(N[C@@H]3CCOc4cccc(C)c43)c2n1`: the Potency result in assay [1], in assay [2] and in [3] was “inactive” throughout.

For `Nc1ccn([C@@H]2CS[C@H](CO)O2)c(=O)n1`, the Potency result in [1], in assay [2] and in assay [3] was “inactive” each time.

`CC(O)C1C(=O)N2C(C(=O)O)=C(SC3CNC(C(=O)N(C)C)C3)C(C)C12` (stereo unspecified): the Potency result in assay [1], in assay [2] and in assay [3] was “inactive” throughout.

As for `C=CC(=O)Nc1cccc(Oc2nc(Nc3ccc(N4CCN(C)CC4)cc3)ncc2Cl)c1`, the Potency in assay [1] was 16.6 µM (active); in assay [2] it was 18.7 µM (active); in assay [3] it was 11.8 µM (active); in assay [4], 8.27 µM (active); in [5] it was 16.5 µM (active); in assay [6] it was 1.31 µM (active). Also, the Potency in assay [7] was 16.5 µM (active); in assay [8], 6.57 µM (active); in assay [9], 18.5 µM (active); in [12] it was 1.17 µM (active); in assay [13], 2.93 µM (active); in assay [19], 20.8 µM (active). For the same molecule, the Potency in assay [14] and in assay [15] was 2.61 µM (active) throughout.

For the molecule `C[C@@]12O[C@@H](C[C@]1(O)CO)n1c3ccccc3c3c4c(c5c6ccccc6n2c5c31)CNC4=O`, the Potency in assay [1] was 23.5 µM (active); in [3] it was 7.43 µM (active); in assay [4], 1.85 µM (active); in assay [5] it was 1.04 µM (active); in assay [6], 0.261 µM (active); in [7], 14.7 µM (active). Besides, the Potency is 5.22 µM (active) in assay [8]; 9.27 µM (active) in [9]; 18.5 µM (active) in assay [10]; 2.93 µM (active) in assay [11]; 0.657 µM (active) in assay [12]; 1.47 µM (active) in [13]. In addition, the Potency in assay [19] is 18.5 µM (active); in assay [14] it was 0.737 µM (active); in [15] it was 8.27 µM (active); in assay [17] it was 3.69 µM (active); in assay [18] it was 2.33 µM (active). For the same molecule, in assay [2], the Potency result was “inactive”.

For `CC(C)Nc1cc(C(F)(F)F)cc2nc(NC(=O)c3cccnc3)nn12`, the Potency result in assay [1], in [2] and in assay [3] was “inactive” in each case.

Consider `CNC(=O)c1nn(C)c2c1C(C)(C)Cc1cnc(Nc3ccc(N4CCN(C)CC4)cc3)nc1-2`, for which the Potency result in assay [1], in assay [2] and in assay [19] was “inactive” in each case. For the same molecule, the Potency in assay [3] is 11.8 µM (active); in assay [5] it was 0.928 µM (active); in assay [6] it was 1.17 µM (active); in [7], 9.27 µM (active); in [8], 1.85 µM (active); in assay [9], 9.27 µM (active). The Potency in assay [10] is 0.657 µM (active); in assay [11], 1.04 µM (active); in assay [12], 1.65 µM (active); in assay [14], 1.31 µM (active); in [15], 3.29 µM (active); in assay [16] it was 0.233 µM (active). In addition, the Potency is 4.65 µM (active) in assay [17] and 0.928 µM (active) in [18].
